Screens from PubChem BioAssay.
Only some compounds are listed: those with a hit (about 4% of all), similar ones and a draw of the others.
Gli-Sufu antag = antagonists of Gli-Sufu signaling. 0.74% of 340,000 active. inhibition, % at 5 µM. Sufu-KO-LIGHT fibroblasts, Gli luciferase reporter luminescence;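 active = inhibition above about 55%, limit read from the data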;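 note: 0% = DMSO-treated cells and 100% = wells with medium but no cells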
PAX8 reporter = PAX8 transcriptional activity inhibition; RMG-I TPO-luciferase reporter, SteadyGlo, 24 h; inhibition, % at 12.6 µM; 1.2% of 360,000 active;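 active = mean replicate inhibition at least 60% with every replicate also reaching 60%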;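 note: luciferase light reporting Pax8 driven TPO promoter activity; plate controls were median of neutral control wells for no effect and mitoxantrone controls for full effect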
Mdm2-MdmX inh = inhibitors of human Mdm2/MdmX interaction. O15151+Q00987. SaOS-2 split-luciferase Mdm2/MdmX complementation, luminescence. inhibition, % at 8 µM. 3% of 330,000 active. AID 485346;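 active = inhibition of at least 50% at 8 µM in the primary screen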
Beta apoptosis = blocks beta cell apoptosis. protection from apoptosis, % (no concentration beside the values). 0.8% of 300,000 active. AID 435005. INS-1E cytokine-induced death, ATP luminescence, 48 h; percent of positive-control rescue, neutral wells zero;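 active = Every replicate reaches about 75%, or at least half do and their mean reaches it too, limit read from the data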;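 note: 0% = cytokine-treated negative control wells and 100% = positive control rescue; higher means more ATP so stronger rescue from cytokine killing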
Shn3 inh set2 = inhibitors of Schnurri-3 3'UTR reporter in osteoblasts. 0.52% of 360,000 active. inhibition, % at 12.5 µM. Clone20 osteoblast Shn3 3'UTR firefly luciferase, 24 h. AID 588674;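 active = mean inhibition of at least 75% with every replicate also reaching 75%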;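 note: 0% = median of neutral control wells and 100% = pilot-screen positive control compound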
CSC inhib = blocks cancer stem cells. cancer stem cell-like cells viability, luminescence. inhibition, % at 7.5 µM. 1.1% of 300,000 active; in the data active = inhibition above about 75%; tested in HMLE shEcad cells
Gli-Sufu confirm = Gli-SUFU antagonism confirmation, single concentration. shares compounds with Gli-Sufu antag. inhibition, % at 5 µM. AID 602428. Sufu-KO-LIGHT cells, Gli luciferase reporter, luminescence. 40% of 2,500 active;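 active = mean inhibition at 5 µM reaching about 45%, limit read from the data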;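 note: plate controls were DMSO-treated cells for no effect and wells lacking cells for full effect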
Gli cytotox = cytotoxicity counter-screen for Gli-SUFU antagonists | cytotoxicity, % at 5 µM | 32% of 2,500 active | Sufu-KO-LIGHT cells cytotoxicity, ATP luminescence | shares compounds with Gli-Sufu antag;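 active = mean cytotoxicity at 5 µM above about 25%, limit read from the data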;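 note: cells exposed to compound overnight for roughly 16 to 18 hours; plate controls were DMSO wells with cells for no effect and medium without cells for full effect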
Wnt3a counter = Wnt3a reporter inhibition counter-screen | shares compounds with Gli-Sufu antag | Wnt-LIGHT cells, Wnt3a-driven luciferase reporter, luminescence | inhibition, % at 6.25 µM | 20% of 2,500 active;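 active = mean inhibition above about 25%, limit read from the data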
* marks the source's active call; other numbers are inactive results; u = inconclusive; x = no result shown.

SMILES	Gli-Sufu antag	PAX8 reporter	Mdm2-MdmX inh	Beta apoptosis	Shn3 inh set2	CSC inhib	Gli-Sufu confirm	Gli cytotox	Wnt3a counter
Cc1ccc(S(=O)(=O)Nc2ccc3c(c2)C(=O)N([C@@H](C)CO)C[C@H](C)[C@H](CN(C)CC2CCCCC2)O3)cc1	x	2	x	x	x	x	x	x	x
CC(C)CC#Cc1ccc([C@H]2[C@H]3CN(C(=O)NC4CCCC4)CCCCN3[C@H]2CO)cc1	x	27	x	x	x	x	x	x	x
Cc1cccc(NC(=S)NNc2ncc(C(F)(F)F)cc2Cl)c1	3	-8	13	10	-7	-18	x	x	x
CNC[C@@H]1Oc2ccc(NC(=O)Nc3ccc(F)cc3)cc2CC(=O)N([C@H](C)CO)C[C@@H]1C	x	-9	x	x	x	x	x	x	x
CN(Cc1nccs1)C(=O)c1cc(COc2cccc3cnccc23)on1	58*	5	46	32	u	-7	42	20	0
Oc1ccccc1-c1nc(NCc2ccco2)c2ccccc2n1	12	x	3	36	-9	14	x	x	x
Nc1nc(SCC(=O)Nc2cccc(Oc3ccccc3)c2)n[nH]1	53	-17	21	-2	-1	-7	20	2	-5
CC(C)C[C@@H](CN1CCC[C@@H]1CN1C(=O)C(=O)NC[C@@H]1Cc1ccccc1)N1C[C@H](Cc2ccc(O)cc2)N(CC2CCCCC2)C(=O)C1=O	-11	-8	x	x	-16	x	x	x	x
CCCNC(=O)N1CC2(C1)[C@@H](c1ccccc1)[C@H](CO)N2C(=O)C1CC1	x	1	x	x	x	x	x	x	x
O=C(NCCCn1ccnc1)/C(=C\c1cccnc1)NC(=O)c1cccc(Br)c1	98*	-9	19	3	1	-6	37	13	13
OCCC1CN(Cc2cc(F)ccc2F)CCN1CCCc1ccccc1 (stereo not drawn)	53	-33	9	-3	15	24	13	18	-40
CN(C)c1cc[n+](Cc2c(Cl)cccc2Cl)cc1	73*	43	16	97*	42	7	67*	17	30*
COc1cc(C[C@@H]2C(=O)OC[C@H]2Cc2ccc(OC)c(OC)c2)ccc1O	66*	8	6	67	77	-8	57*	32*	32*
Cc1ccc(S(=O)(=O)N2CCN(c3ncnc4sccc34)CC2)cc1	63*	x	22	89*	87*	-2	58*	34*	22
CCCC#Cc1ccc([C@H]2[C@H]3CN(C(=O)c4ccc5c(c4)OCO5)CCCCN3[C@H]2CO)cc1	x	32	x	x	x	x	x	x	x
Cc1cc(C)c(C(=O)c2cccs2)c(C)c1	-12	4	x	x	-17	x	x	x	x
COc1cccc(/C=N/Nc2cc(Cl)nc(C)n2)c1O	-2	-86	-14	11	-33	2	x	x	x
CCc1ccc(C(CNC(=O)c2ccc3c(=O)n(-c4ccccc4F)c(=S)[nH]c3c2)N(C)C)cc1 (stereo not drawn)	59*	6	32	0	19	15	29	5	1
CCOC(=O)CC1CCCCN1C(=O)c1cc(COc2cccc3cnccc23)on1 (stereo not drawn)	74*	22	36	96*	89*	9	62*	20	25
CCOC(=O)Nc1ccc2c(c1)N(C(=O)CN1CCN(C)CC1)c1ccccc1CC2	51	18	7	-4	-10	-2	23	19	-6
CC1CN(C(=O)c2ccc(Cl)c(S(=O)(=O)NCc3ccco3)c2)CC(C)O1 (stereo not drawn)	-11	-2	-8	-5	-17	x	x	x	x
COc1ccc(S(=O)(=O)N[C@@H]2C=C[C@H](CC(=O)N3CCN(c4ccccc4)CC3)O[C@@H]2CO)cc1	x	2	x	x	x	x	x	x	x
COc1ccccc1NCC(=O)n1nc(C)cc1C	51	3	-17	-2	1	8	22	5	-4
CN1C(=O)c2cc(NC(=O)c3ccc(F)cc3)ccc2OC[C@H]2O[C@H](CC(=O)O)CC[C@@H]21	x	6	x	x	x	x	x	x	x
CCOC(=O)C(=CNc1cc(Cl)c(-c2ccco2)c(Cl)c1)C(=O)OCC	60*	-5	-2	3	-17	20	13	7	-12
SMILES	Gli-Sufu antag	PAX8 reporter	Mdm2-MdmX inh	Beta apoptosis	Shn3 inh set2	CSC inhib	Gli-Sufu confirm	Gli cytotox	Wnt3a counter
CCn1c(=NC(=O)CCS(=O)(=O)c2ccccc2)sc2cccc(OC)c21	70*	16	43	87*	83	-6	71*	28*	17
CCn1cc(C(c2ccccc2)C(C(C)=O)[N+](=O)[O-])c2ccccc21 (stereo not drawn)	9	26	18	2	22	20	x	x	x
CN1C(=O)c2cc(NC(=O)Nc3ccccc3F)ccc2OC[C@@H]2O[C@H](CC(=O)NCc3ccc(-c4ccccc4)cc3)CC[C@H]21	x	-23	x	x	x	x	x	x	x
COc1ccc(NS(=O)(=O)c2ccc(-c3coc(C)n3)cc2)cc1OC	73*	15	18	107*	76	0	73*	28*	51*
O=C(Nc1ccc(Cl)cc1)Nc1nnc(-c2ccncc2)s1	74*	2	x	99*	-15	91*	72*	25*	70*
CC(=O)c1cccc(NS(=O)(=O)c2ccc(-c3cnc(C4CC4)o3)cc2)c1	55	40	48	45	85*	63	49*	17	-8
COc1ccccc1C1CC(c2c(-c3ccccc3)c3cc(Cl)ccc3[nH]c2=O)=NN1S(C)(=O)=O (stereo not drawn)	-24	x	37	18	6	10	x	x	x
CCOC(=O)c1c(C)[nH]c(C(=O)OCC(O)=C(C#N)c2nc3ccccc3[nH]2)c1C	1	-1	x	x	73	x	x	x	x
COc1cc(C=O)c(-c2c(C=O)cc(OC)c3c2OCO3)c2c1OCO2	63*	17	34	-8	8	-16	14	18	-4
COc1ccc(OCCC(=O)NCCN2CCOCC2)cc1	55	18	22	2	-9	13	21	16	-16
CO[C@@H]1CN(C)C(=O)c2ccc(NC(=O)Cc3ccccc3)cc2OC[C@@H](C)N(CC2CC2)C[C@@H]1C	x	15	x	x	x	x	x	x	x
COc1ccccc1C(=O)N/C(=C\c1ccc(Br)cc1)C(=O)NCCC(=O)O	-5	-17	-48	1	-26	1	x	x	x
CCOc1ccc(/C(O)=C/C(=O)C(=O)Nc2ccc(S(=O)(=O)NC(C)=O)cc2)cc1	84*	-22	22	-5	3	16	17	12	-11
O=C(c1cc(-c2ccccc2)on1)N1CCN(c2ccccc2)CC1	3	-4	21	-1	-7	63	x	x	x
CCCCOc1ccc(C(=O)NCCCC(=O)N2CCCCC2)cc1	68*	x	3	1	19	-4	30	12	-13
NC(Cc1ccc(C(F)(F)F)cc1)c1csc(NC(=O)Nc2ccccc2Cc2ccccc2)n1 (stereo not drawn)	x	-7	x	x	84	x	x	x	x
